Assay results from PubChem BioAssay (NCATS).
Results filed as inconclusive are left out. Values without a mark were called inactive. Calls of active or inactive are those of the source. Calls follow the shape of the dose curve; as a rule, active = well fitted inhibition curve with a large enough effect; inconclusive = small, poorly fitted or top-dose-only effect; inactive = flat fitted curve, though single readings scatter.

Tests used:
[1] = qHTS profiling for inhibitors of Plasmodium falciparum proliferation (AID 504749); also: nearly all actives have a fitted effect of over 60% in size;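 as to activity, negative = inhibition: 0% = DMSO vehicle and full inhibition = artemisinin control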; conditions: P. falciparum in erythrocytes, SYBR Green DNA, 72 h, at 28.7 µM (top of the series)
Outline: (§1)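 SYBR Green fluorescence (ex 485 nm, em 535 nm) reports parasite DNA after 72 h compound exposure of infected red cells at 0.3% parasitemia, 2.5% hematocrit; signal normalized to 0.29 uM artemisinin and vehicle wells.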

[2] = system: 3D7; experiment: as above; conditions: P. falciparum in erythrocytes, SYBR Green DNA, 72 h; series mostly up to 28.7 µM
Outline: as §1

[3] = system: 7G8; experiment: as above; conditions: P. falciparum in erythrocytes, SYBR Green DNA, 72 h; series mostly up to 28.7 µM
Outline: as §1
Potency is read from the fitted curve at half-maximal effect.

| Structure (SMILES) | activity, negative = inhibition ([1]; parasite line A) | activity, negative = inhibition ([1]; parasite line B) | Potency [2] | Potency [3] |
| --- | --- | --- | --- | --- |
| O=C(NC(=O)c1c(F)cccc1F)Nc1ccc(Cl)c(Oc2ncc(C(F)(F)F)cc2Cl)c1 | 9.79% | -1.85% | inactive | – |
| CCOC(=O)c1ccccc1C(=O)OCC | 8.38% | -4.32% | inactive | inactive |
| CCCCCl | 1.32% | 10.6% | inactive | inactive |
| c1cc2c(c(NC3=NCCN3)c1)CCCC2 | -15.6% | -7.85% | inactive | – |
| CCON=O | -4.19% | 0.895% | inactive | inactive |
| ClC1C(Cl)C(Cl)C(Cl)C(Cl)C1Cl (stereo unspecified) | 10.1% | 13.2% | inactive | inactive |
| OC(c1ccccc1)(c1ccccc1)C1CN2CCC1CC2 (stereo unspecified) | 2.79% | -0.359% | inactive | – |
| COCC(C)N(C(=O)CCl)c1c(C)csc1C (stereo unspecified) | 7.86% | -2.46% | inactive | inactive |
| CC(=O)O[C@H]1CC[C@H]2[C@@H]3CCC4=CC(=O)CCC4=C3C=C[C@]12C | 4.1% | 0.383% | inactive | – |
| CCC1(c2ccccc2)C(=O)NC(=O)N(C)C1=O (stereo unspecified) | 3.95% | 7.56% | inactive | 8.91 µM (active) |
| N#CC1(N2CCCCC2)CCCCC1 | 7.09% | 1.5% | inactive | inactive |
| C=CCC1(C(C)CCC)C(=O)N=C(S)NC1=O (stereo unspecified) | -5.63% | -5% | inactive | inactive |
| O=[N+]([O-])c1ccccc1 | -4.98% | 4.83% | inactive | inactive |
| CCC(N)Cc1c[nH]c2ccccc12 (stereo unspecified) | -18.9% | 9.32% | inactive | inactive |
| CC(C)CCON=O | -1.57% | -11.8% | inactive | inactive |
